# Measurements taken from PubChem BioAssay (NCI).
# Several values for one entry are separate records, joined by “and”; a condition that tells them apart may be missing. Identical values can stand only once. About 83,000 compounds went through this panel and 20% of them were active in at least one assay; those are over-represented in the sample as a whole.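 48-hour exposure, single concentration, 96-well plates; percent growth endpoint where 0 means no net growth. Active: below 10.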 Values without a mark were called inactive. Activity calls are given as the source filed them.
# Tested on: HOP-92 NSCLC
# Assay: NCI-60 one-dose screen, 48 h (100 = growth as untreated, 0 = no growth, -100 = all killed)
# Conditions: 10 µM unless noted
row,Structure (SMILES),growth
1,COc1ccc(C(=O)c2c(N)c(C#N)cn2-c2ccc([N+](=O)[O-])cc2)cc1,102%
2,Fc1ccc(F)c(CNc2nc(SCCN3CCOCC3)nc3c2cnn3CC(Cl)c2ccc(Br)cc2)c1 (stereo not drawn),20.1%
3,COc1ccc(N=Nc2c(N)nn3c(N)c(C#N)c(-c4ccc(F)cc4)nc23)cc1,-3.02% (active)
4,COc1cc(CNC(=O)[C@]23CCC(C)(C)CC2C2=CCC4[C@@]5(C)CCC(OC(C)=O)C(C)(C)C5CC[C@@]4(C)[C@]2(C)CC3)ccc1OCc1cn(-c2ccc(Cl)cc2Cl)nn1 (stereo partly drawn),116%
5,C/C(=N\Nc1ccc(C(=O)O)cc1)c1cnn(-c2cc(=O)[nH]c3ccc(C)cc23)c1C,6.13% (active)
6,N#Cc1cc(-c2ccnc(Nc3ccc(N4CCN(C5COC5)CC4)cc3)n2)ccc1N1CCCC1,52.5%
7,O=C(N/N=C/c1ccc(Cl)cc1)c1ccc(OCc2nc3ccc(Cl)cc3[nH]2)cc1,19.6%
8,COc1ccc(-c2nc3ccccc3n2CC(=O)N=Nc2c(O)[nH]c3ccc(Br)cc23)cc1,79.8%
9,Clc1ccccc1Nc1nnc(-c2c[nH]c3ccccc23)o1,43.9%
10,O=C(NC(=S)N1CCN(c2ncnc3c2cnn3-c2ccccc2)CC1)c1ccc(Br)cc1,47.2%
11,COc1ccc(/C=C/c2nc3ccccc3n3c(-c4cccc([N+](=O)[O-])c4)nnc23)cc1,-48.7% (active)
12,CS(=O)(=O)Nc1cc(-c2ccc3ncnc(Nc4ccc(OCc5cccnc5)c(Cl)c4)c3c2)cnc1Cl,-27.9% (active)
13,O=C1CCC(N2C(=O)c3cccc(NCCOCCOCCOCCC(=O)NCCCC(=O)NC(c4ccc5c(c4)OCO5)c4cc(Cl)c5cccnc5c4O)c3C2=O)C(=O)C1 (stereo not drawn),13.7%
14,COc1cc(/C=C/C(=O)c2cnn(-c3cc(=O)[nH]c4ccc(C)cc34)c2C)cc(OC)c1OC,50.6%
15,Cc1ccc(C(=O)Nc2cc(-n3cnc(F)c3)cc(C(F)(F)F)c2)cc1C#Cc1cnc2cccnn12,57.5%
16,COc1cc(/C=C/C(=O)c2cnn(-c3cc(=O)[nH]c4ccc(Br)cc34)c2C)cc(OC)c1OC,25.7%
17,CCCCCCCOc1ccc(S(=O)(=O)Nc2ccc(C)c(F)c2C(=O)O)cc1,8.57% (active)
18,C#CCN(C)CCCOc1ccc(N(CC)C(=O)c2cc(C(C)C)c(O)cc2O)cc1Cl,-44.6% (active)
19,COC(=O)CSC1=C(C)C(=O)C(OC)=C(OC)C1=O,75.5%

row,Structure (SMILES),growth
1,Nc1cccc(-n2c(COc3ccc(I)cc3)nc3ccccc32)c1,63.3% and 113%
2,O=C(Nc1ccc(F)cc1)Nc1nc2ccc([N+](=O)[O-])cc2s1,-3.56% (active)
3,CC(=O)Nc1cccc(-n2c(COc3ccc(I)cc3)nc3ccccc32)c1,79.9% and 116%
4,Cc1nc2sccn2c1-c1nnc(SCC(C)C)o1,64.4%
5,COc1ccc2[nH]cc(-c3cc4nc(-c5cn(C)c6ncc(Br)cc56)cc(N)n4n3)c2c1,-79.2% (active)
6,Cc1nn(-c2ccccc2)c2ncn(CC(=O)N/N=C/c3ccccc3O)c(=O)c12,55.8%
7,Cc1ccccc1NC(=O)c1cccc(NC(=O)CCl)c1,70%
8,O=C1Nc2ccccc2/C1=C\c1ccc(OCC(=O)c2ccc(Br)cc2)cc1,75.5%
9,CN1CCN(C(=O)Oc2cc3c(c4ccccc24)[C@H](CCl)CN3C(=O)c2cc3cc(OCCCN4CCC4)ccc3[nH]2)[C@@H]2CSSC[C@H]21,-10% (active)
10,O=C(CSc1nc2sc3c(c2c(=O)n1-c1ccc(Cl)cc1)CCCC3)NNC(=O)c1ccc(F)cc1,69.2%
11,COC(=O)c1cc(C(C)=O)n2c3ccccc3c3ccccc3c12,28.1%
12,COc1ccc(NC(=O)Nc2nc3ccc([N+](=O)[O-])cc3s2)cc1,-5.8% (active)
13,CN(C)CCCc1ccc(Nc2cnn(C)c(=O)c2Cl)cc1,110%
14,COc1ccc(NC2=C(I)C(=O)C(C)=C(C)C2=O)cc1,31.4%
15,CN(C(=O)CN1C(=O)/C(=C/c2ccco2)SC1=S)C1CCS(=O)(=O)C1 (stereo not drawn),102%
16,Cc1ccc(C(=O)C[n+]2cccc3c4ccccc4ccc32)cc1,-8.04% (active)
17,Cc1ccc(/C=C/C(=O)c2ccc(S(=O)(=O)NCCNc3nc(N(C)C)nc(N4CCOCC4)n3)cc2)cc1,93.2%
18,C=CCSc1nnc(-c2ccc(-c3nc4ccccc4[nH]3)cc2)o1,79.1%
19,Cc1ccc(Nc2nnc(-c3c[nH]c4ccccc34)o2)c(C)c1,21.8%
